According to PubChem BioAssay AID540345 (The Scripps Research Institute Molecular Screening Center, 2011):
Values without a mark were called inactive. How the calls were made is not given here.

Tested on: Potassium Channel [KATP]
Experiment: selectivity profile over receptors, transporters, CYPs – biochemical, Ricerca HitProfilingScreen, CYP450, set 2, selectivity assay for GPR7 antagonist project, profiling panel (AID 540345)
Details: Ricerca radioligand binding/CYP panel, at 10 µM, hits give high values

`COc1ccc(Oc2c(Cl)cnn(C3c4ccccc4-c4ccccc43)c2=O)cc1` was tested. Which inhibition did it give?
The inhibition was -5%.
